Assay results as given in PubChem BioAssay AID1159580 (chemical genetic matrix, 2015).
Where “and” joins values, the source holds several entries; their conditions need not be identical. Equal entries are not always repeated. The campaign covered roughly 5,500 compounds. About 2,000 (36%) were called active. Not shown: some 18% with an inconclusive outcome. Cut-off read from the data, not from the text of the source: active = normalized growth mostly below about 0.91 (no sharp cut-off); inconclusive = no clear call, values can overlap the other calls; inactive = mostly above about 0.92. The list shows a part of the results.

Assay: chemical genetic growth profiling, strain panel (AID 1159580);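 note: tested at 20 µM; growth read once vehicle control cultures reached saturation at 30 °C; 1 = growth at the plate median or of vehicle wells; lower values mean less growth of the strain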
Settings: S. cerevisiae deletion strains, growth OD

Measured: normalized growth

Cc1ccc(C)c(OCCCC(C)(C)C(=O)O)c1
0.95 (inactive) and 0.784 (active): locus YHR030C, strain SLT2, stronger effect = lower value
0.819 (inactive) and 0.823 (active): locus YJL095W, strain BCK1, stronger effect = lower value
active: locus YCL029C, strain bik1, stronger effect = lower value 0.894 | locus YDL035C, strain GPR1, stronger effect = lower value 0.845 | locus YDL185W, strain tfp1, stronger effect = lower value 0.309 | locus YDR101C, strain arx1, stronger effect = lower value 0.872 | locus YDR137W, strain rgp1, stronger effect = lower value 0.699 | locus YDR162C, strain NBP2, stronger effect = lower value 0.832 | locus YDR318W, strain mcm21, stronger effect = lower value 0.866 | locus YDR388W, stronger effect = lower value 0.874 | locus YDR392W, strain spt3, stronger effect = lower value 0.58 | locus YDR502C, strain sam2, stronger effect = lower value 0.852 | locus YGL078C, strain dbp3, stronger effect = lower value 0.485 | locus YGL086W, strain mad1, stronger effect = lower value 0.877 | locus YHR079C, strain IRE1 (second series), stronger effect = lower value 0.869 | locus YHR079C, strain IRE1, stronger effect = lower value 0.833 | locus YIL125W, strain kgd1, stronger effect = lower value 0.356 | locus YJL129C, strain trk1, stronger effect = lower value 0.857 | locus YKL009W, strain mrt4, stronger effect = lower value 0.437 | locus YKL068W, stronger effect = lower value 0.923 | locus YKL085W, strain MDH1 (second series), stronger effect = lower value 0.492 | locus YKL085W, strain MDH1, stronger effect = lower value 0.492 | locus YKR001C, strain vps1, stronger effect = lower value 0.644 | locus YLR039C, strain RIC1, stronger effect = lower value 0.469 | locus YLR113W, strain HOG1, stronger effect = lower value 0.752 | locus YLR262C, strain YPT6 (second series), stronger effect = lower value 0.706 | locus YLR262C, strain YPT6, stronger effect = lower value 0.509 | locus YLR268W, strain sec22, stronger effect = lower value 0.845 | locus YLR342W, strain FKS1 (second series), stronger effect = lower value 0.751 | locus YLR418C, strain cdc73, stronger effect = lower value 0.824 | locus YML032C, strain rad52, stronger effect = lower value 0.847 | locus YMR223W, strain ubp8, stronger effect = lower value 0.865 | locus YMR307W, strain GAS1, stronger effect = lower value 0.481 | locus YNL250W, strain rad50, stronger effect = lower value 0.578 | locus YNL271C, strain bni1, stronger effect = lower value 0.452 | locus YNL298W, strain CLA4, stronger effect = lower value 0.202 | locus YNL307C, strain MCK1, stronger effect = lower value 0.649 | locus YNR052C, strain pop2, stronger effect = lower value 0.775 | locus YOL147C, strain pex11, stronger effect = lower value 0.908 | locus YOR144C, strain elg1, stronger effect = lower value 0.907 | locus YOR184W, strain ser1, stronger effect = lower value 0.675 | locus YOR231W, strain MKK1, stronger effect = lower value 0.803 | locus YPL256C, strain CLN2, stronger effect = lower value 0.825 | locus YPR119W, strain clb2, stronger effect = lower value 0.93 | locus YPR141C, strain kar3, stronger effect = lower value 0.817 | locus YPR163C, strain tif3, stronger effect = lower value 0.857 | locus YPR167C, strain met16, stronger effect = lower value 0.914 | strain wtn01, stronger effect = lower value 0.877
inactive: locus YAL021C, strain ccr4, stronger effect = lower value 0.986 | locus YAL026C, strain drs2, stronger effect = lower value 0.919 | locus YAL030W, strain snc1, stronger effect = lower value 0.981 | locus YBL061C, strain skt5, stronger effect = lower value 0.975 | locus YBR009C, strain hhf1, stronger effect = lower value 0.957 | locus YBR021W, strain FUR4, stronger effect = lower value 0.926 | locus YBR023C, strain chs3, stronger effect = lower value 0.964 | locus YBR171W, strain sec66, stronger effect = lower value 0.948 | locus YBR229C, strain ROT2, stronger effect = lower value 0.939 | locus YBR231C, strain swc5, stronger effect = lower value 0.986 | locus YBR279W, strain paf1, stronger effect = lower value 0.983 | locus YCL011C, strain gbp2, stronger effect = lower value 0.978 | locus YCL016C, strain dcc1, stronger effect = lower value 0.949 | locus YCL061C, strain MRC1, stronger effect = lower value 0.968 | locus YCL069W, strain vba3, stronger effect = lower value 0.987 | locus YCR088W, strain abp1, stronger effect = lower value 0.982 | locus YDL005C, strain med2, stronger effect = lower value 0.982 | locus YDL040C, strain nat1, stronger effect = lower value 0.987 | locus YDL074C, strain BRE1, stronger effect = lower value 0.858 | locus YDL101C, strain DUN1, stronger effect = lower value 0.975 | locus YDL192W, strain arf1, stronger effect = lower value 0.931 | locus YDR001C, strain nth1, stronger effect = lower value 0.973 | locus YDR069C, strain doa4, stronger effect = lower value 0.987 | locus YDR159W, strain sac3, stronger effect = lower value 0.962 | locus YDR195W, strain ref2 1.1 | locus YDR297W, strain sur2, stronger effect = lower value 0.992 | locus YDR334W, strain swr1, stronger effect = lower value 0.99 | locus YDR335W, strain msn5, stronger effect = lower value 0.989 | locus YEL003W, strain gim4, stronger effect = lower value 0.97 | locus YEL037C, strain rad23, stronger effect = lower value 0.979 | locus YEL061C, strain CIN8 (second series), stronger effect = lower value 0.98 | locus YEL061C, strain CIN8, stronger effect = lower value 0.943 | locus YER015W, strain faa2, stronger effect = lower value 1.01 | locus YER016W, strain bim1, stronger effect = lower value 0.976 | locus YER110C, stronger effect = lower value 0.937 | locus YER111C, strain swi4, stronger effect = lower value 0.981 | locus YER155C, strain BEM2 (second series), stronger effect = lower value 1.03 | locus YER155C, strain BEM2, stronger effect = lower value 0.939 | locus YER167W, strain BCK2, stronger effect = lower value 0.959 | locus YFR010W, strain ubp6, stronger effect = lower value 0.991 | locus YGL167C, strain pmr1, stronger effect = lower value 0.963 | locus YGL173C, strain kem1, stronger effect = lower value 0.955 | locus YGL227W, strain vid30, stronger effect = lower value 0.984 | locus YGL240W, strain doc1, stronger effect = lower value 0.999 | locus YGL248W, strain PDE1, stronger effect = lower value 0.914 | locus YGL253W, strain hxk2, stronger effect = lower value 0.975 | locus YGR135W, strain pre9, stronger effect = lower value 0.895 | locus YGR252W, strain gcn5, stronger effect = lower value 0.794 | locus YHR013C, strain ard1, stronger effect = lower value 1.02 | locus YHR027C, strain rpn1, stronger effect = lower value 0.983 | locus YHR094C, strain hxt1, stronger effect = lower value 0.941 | locus YHR129C, strain ARP1, stronger effect = lower value 0.945 | locus YHR142W, strain chs7, stronger effect = lower value 0.957 | locus YHR200W, strain rpn10, stronger effect = lower value 0.924 | locus YIL066C, strain RNR3, stronger effect = lower value 0.936 | locus YIL073C, strain SPO22, stronger effect = lower value 0.891 | locus YIR030C, strain dcg1, stronger effect = lower value 0.931 | locus YJL092W, strain hpr5, stronger effect = lower value 0.979 | locus YJL095W, strain BCK1 (second series), stronger effect = lower value 0.983 | locus YJL115W, strain asf1, stronger effect = lower value 1 | locus YJL134W, strain LCB3, stronger effect = lower value 0.938 | locus YJL154C, strain vps35, stronger effect = lower value 0.994 | locus YJL164C, strain tpk1, stronger effect = lower value 0.979 | locus YJL166W, strain qcr8, stronger effect = lower value 0.975 | locus YJL168C, strain set2, stronger effect = lower value 0.941 | locus YJL187C, strain SWE1 (second series), stronger effect = lower value 0.942 | locus YJL187C, strain SWE1, stronger effect = lower value 0.985 | locus YJR043C, strain POL32, stronger effect = lower value 0.935 | locus YJR066W, strain TOR1, stronger effect = lower value 0.834 | locus YJR075W, strain HOC1, stronger effect = lower value 0.937 | locus YKL160W, strain elf1, stronger effect = lower value 0.968 | locus YKL190W, strain CNB1, stronger effect = lower value 0.962 | locus YKR026C, strain gcn3, stronger effect = lower value 0.976 | locus YKR091W, strain srl3, stronger effect = lower value 0.979 | locus YLL001W, strain dnm1, stronger effect = lower value 0.975 | locus YLL026W, stronger effect = lower value 0.976 | locus YLL041C, strain sdh2, stronger effect = lower value 0.98 | locus YLR027C, strain aat2, stronger effect = lower value 0.969 | locus YLR058C, strain SHM2, stronger effect = lower value 0.956 | locus YLR102C, strain apc9, stronger effect = lower value 0.949 | locus YLR221C, strain rsa3, stronger effect = lower value 0.959 | locus YLR258W, strain gsy2, stronger effect = lower value 0.942 | locus YLR320W, strain mms22, stronger effect = lower value 0.919 | locus YLR330W, strain CHS5, stronger effect = lower value 0.932 | locus YLR342W, strain FKS1, stronger effect = lower value 0.965 | locus YLR357W, strain rsc2, stronger effect = lower value 1.1 | locus YLR370C, strain arc18, stronger effect = lower value 0.948 | locus YLR371W, strain rom2, stronger effect = lower value 0.942 | locus YLR384C, strain iki3, stronger effect = lower value 0.987 | locus YML016C, strain PPZ1, stronger effect = lower value 0.951 | locus YML120C, strain ndi1, stronger effect = lower value 0.942 | locus YML124C, strain tub3, stronger effect = lower value 0.934 | locus YMR058W, strain fet3, stronger effect = lower value 0.963 | locus YMR078C, strain ctf18, stronger effect = lower value 0.918 | locus YMR125W, strain sto1, stronger effect = lower value 1.03 | locus YMR129W, stronger effect = lower value 0.983 | locus YMR205C, strain PFK2, stronger effect = lower value 0.986 | locus YMR231W, strain pep5, stronger effect = lower value 0.964 | locus YNL067W, strain RPL9B, stronger effect = lower value 0.956 | locus YNL071W, strain lat1, stronger effect = lower value 0.945 | locus YNL183C, strain NPR1, stronger effect = lower value 0.843 | locus YNL209W, strain ssb2, stronger effect = lower value 0.99 | locus YNL233W, strain BNI4, stronger effect = lower value 0.935 | locus YNL248C, strain rpa49, stronger effect = lower value 1.02 | locus YNL322C, strain KRE1 (second series), stronger effect = lower value 0.992 | locus YNR049C, strain mso1, stronger effect = lower value 0.982 | locus YOL012C, strain htz1 0.759 | locus YOR001W, strain rrp6, stronger effect = lower value 0.953 | locus YOR061W, strain CKA2, stronger effect = lower value 0.926 | locus YOR069W, strain VPS5, stronger effect = lower value 0.971 | locus YOR070C, strain gyp1, stronger effect = lower value 0.973 | locus YOR080W, strain dia2, stronger effect = lower value 1.01 | locus YOR083W, strain WHI5, stronger effect = lower value 0.982 | locus YOR106W, strain vam3, stronger effect = lower value 0.959 | locus YOR136W, strain idh2, stronger effect = lower value 0.989 | locus YOR265W, strain rbl2, stronger effect = lower value 1 | locus YOR270C, strain vph1, stronger effect = lower value 0.961 | locus YOR290C, strain snf2, stronger effect = lower value 0.906 | locus YOR316C, strain cot1, stronger effect = lower value 0.939 | locus YPL051W, strain arl3, stronger effect = lower value 0.923 | locus YPL055C, strain LGE1, stronger effect = lower value 0.925 | locus YPL078C, strain atp4, stronger effect = lower value 0.975 | locus YPL106C, strain sse1, stronger effect = lower value 1.15 | locus YPL240C, strain hsp82, stronger effect = lower value 0.977 | locus YPL241C, strain CIN2, stronger effect = lower value 0.948
